PubChem BioAssay (EPA / NIEHS)
The source holds several records for some structures; these can differ, active in one and inactive in another. Activity calls are given as the source filed them. The calls were made as follows: active = hit-call score of the fitted dose curve at least 0.9, where 1 is the maximum; inactive = score below 0.9.

Experiment: IUF_NPC2-5_cell_number_120hr: Cell Number Assessment at 120 hours in the Leibniz Research Institute for Environmental Medicine (IUF) Neural Progenitor Cell Migration and Differentiation Assay (NPC2-5) (AID 2284308);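 also: count of Hoechst-stained nuclei in migration zone around plated human neural progenitor spheres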
Experimental: IUF_NPC2-5 is a cell-based, multiplexed assay that uses hNPC, a human primary neural progenitor cells, with measurements taken at 72 or 120 hours after chemical dosing in a 96-well plate. Human neural progenitor cells (hNPC) are generated from human fetal brain cortex at gestational week (GW) 16-19. In the neural progenitor cell migration and differentiation assay (NPC2-5), hNPCs grown as spheres are plated on an extracellular matrix and migrate and differentiate out of the sphere core. The processes radial glia migration, neuronal and oligodendrocyte migration as well as neuronal differentiation, neuronal morphology and oligodendrocyte differentiation are studied using automated phase contrast imaging and automated fluorescence imaging in combination with high content image analysis. In parallel, the cell viability is assessed using an alamar blue viability assay and the cytotoxicity using a lactate dehydrogenase dependent membrane integrity assay.IUF_NPC2-5_cell number_120hr is one of 12 assay components measured from the IUF_NPC2-5 assay. The cell number at 120 hr is assessed as the number of all Hoechst-positive nuclei identified in the migration area (see IUF_NPC2a_ glia_migration_120hr).Data from the IUF_NPC2-5_cell_number_120hr component was analyzed at the endpoint IUF_NPC2-5_cell_number_120hr in the positive analysis fitting direction relative to DMSO as the negative control and baseline of activity. Using a type of viability reporter, gain or loss-of-signal activity can be used to understand viability effects.
Culture protocol: After the cell expansion period the cells are cultured for up to four weeks in which they are passaged every week as described in 3.6. Between one to three days after passaging spheres at a size of 0.3 mm are picked for the test method. For the assessment of neural progenitor cell migration and differentiation, the spheres are plated on poly-D-lysine/laminin coated 96-well flat bottom plates in differentiation medium (N2) to initiate migration and differentiation. Thereby one 0.3 mm big sphere is plated in the middle of a well. The differentiation medium consists of DMEM and Ham's F12 at a ratio of 3 to 1 supplemented with 1% N2 and 1% penicillin and streptomycin. Within 5 days NPCs radially migrate out of the sphere core and differentiate into radial glia cells (nestin positive), neurons (TUBB3 positive), oligodendrocytes (O4 positive) and astrocytes (GFAP positive). Cultivation during the test method is performed at 37C and 5% CO2 at a ph of 7.2-7.6.Exposure: 0.3 mm big hNPC are plated in the already prepared test conditions. Exposure starts at day 0 of differentiation and is continued over five days of differentiation until the experiment is terminated. Cells are fed with fresh medium at day 3 of differentiation. Therefore, half of the test condition solution (e.g. solvent control or compound dilution) is replaced by freshly prepared test condition solution.Test Method: Migration distance and cytotoxicity is determined after 72 hours based on brightfield images of each well. The assay is terminated by the assessment of cell viability and cytotoxicity as well as cell fixation after 120 h. Immunocytochemistry is performed for Hoechst positive nuclei, TUBB3 positive neurons and O4 positive oligodendrocytes. On the ICC images, migration after 120 hours, neuronal and oligodendrocyte number, neuronal morphology and neuron/oligodendrocyte specific migration is assessed. immunocytochemical staining (ICC) generates an image for each sphere. The plates are scanned using an automated high content imaging device and all nuclei and their positions are determined automatically based on their intensity and size. Images are imported to the Omnisphero software to run the image analysis that measures the following endpoints. The method is set up for 8 test conditions including 7 compound concentrations and one SC. The test conditions are prepared in a serial dilution from the stock solution. […]

Question: For `CCC(C)(C)C(=O)OC1=C(c2ccc(Cl)cc2Cl)C(=O)OC12CCCCC2`, which outcome is on record?
Answer: inactive

Question: Which outcome does the source give for `CC1(c2ccc(Oc3ccccc3)cc2)OC(=O)N(Nc2ccccc2)C1=O` (centres undefined) here?
Answer: inactive

Question: With `CC(C)N(C(=O)COc1nnc(C(F)(F)F)s1)c1ccc(F)cc1` as the compound, how does the outcome read?
Answer: inactive

Question: Which results are given for `O=S(=O)(O)C(F)(F)C(F)(F)C(F)(F)C(F)(F)C(F)(F)C(F)(F)C(F)(F)C(F)(F)F`?
Answer: outcome: inactive; AC50: 73 µM (active)

Question: For `CC1(C)C(C=C(Cl)Cl)C1C(=O)OC(C#N)c1ccc(F)c(Oc2ccccc2)c1` (centres undefined), which outcome is on record?
Answer: inactive

Question: Which outcome does the source give for `O=C(O)COc1ccc(Cl)cc1Cl` here?
Answer: inactive

Question: With `O=S1OCC2C(CO1)C1(Cl)C(Cl)=C(Cl)C2(Cl)C1(Cl)Cl` (centres undefined) as the compound, how does the outcome read?
Answer: inactive

Question: Which outcome does the source give for `COP(=S)(OC)Oc1ccc([N+](=O)[O-])cc1` here?
Answer: inactive

Question: For `O=C(O)C(F)(F)C(F)(F)C(F)(F)C(F)(F)C(F)(F)C(F)(F)C(F)(F)F`, which outcome is on record?
Answer: inactive

Question: With `O=[N+]([O-])/N=C1\NCCN1Cc1ccc(Cl)nc1` as the compound, how does the outcome read?
Answer: inactive

Question: With `CC[C@H](C)[C@H]1O[C@]2(C=C[C@@H]1C)C[C@@H]1C[C@@H](C/C=C(\C)[C@@H](O[C@H]3C[C@H](OC)[C@@H](O[C@H]4C[C@H](OC)[C@@H](O)[C@H](C)O4)[C@H](C)O3)[C@@H](C)/C=C/C=C3\CO[C@@H]4[C@H](O)C(C)=C[C@@H](C(=O)O1)[C@]34O)O2` (tested in a mixture with another compound) as the compound, how does the AC50 read?
Answer: 7.63 µM (active)

Question: Which outcome does the source give for `CNC(=O)CSP(=S)(OC)OC` here?
Answer: inactive

Question: For `COP(=O)(OC)OC=C(Cl)Cl`, which AC50 is on record?
Answer: 15 µM (active)
